# Laboratory results taken from PubChem BioAssay (NCATS).
# A number with no mark means an inactive call. Records with an inconclusive call do not appear. Entries that show only a call come without a potency. The source made the active and inactive calls. Unless noted, calls follow the shape of the dose curve; as a rule, active = well fitted curve in the direction sought with a large enough effect; inconclusive = small, poorly fitted or top-dose-only effect, or another doubt; inactive = no such curve, though single readings can be large; an effect the other way counts as inactive or inconclusive.
# Columns and labels:
# [1] = target: Single-stranded DNA cytosine deaminase (Homo sapiens) (UniProt Q9GZX7); assay: Validation qHTS assay for inhibitors of Activation Induced Cytidine Deaminase (AID): AID signal (AID 1347429)
# How it was run: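 AID+UDG coupled FRET deamination; cpds up to 114 uM final; DJC20/DJC23 substrate, 4 hr RT; NaOH stop, 30 min RT; read Ex 540/Em 590.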
# [2] = Primary qHTS for inhibitors of La Crosse Virus (LACV) - induced cell death in SH-SY5Y cells (AID 1508616);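 also: top concentration of the series differs between compounds; higher means more rescue of cells from virus-induced death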
# How it was run: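 Cytopathicity rescue screen: compounds pinned onto SH-SY5Y cells, which are then infected with LACV (MOI 0.01) and held 6 days at 37C. Percent activity is scaled between infected DMSO control and uninfected DMSO control.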
# [3] = target: Calcium and integrin-binding protein 1 (Homo sapiens) (UniProt Q99828); assay: Validation qHTS for Identification of Calcium Integrin Binding protein 1 (CIB1) Competitor (AID 1508618)
# How it was run: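 CIB1-GST (1 uM final) in 5 mM HEPES pH 7.4, 125 mM NaCl, 5 mM CaCl2, 0.01% Tween20 was preincubated 15 min at room temperature with compound (up to 114 uM), then FITC-alphaIIb peptide (100 nM) added for 15 min; fluorescence polarization read.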
# Papain (Carica papaya) = Papain (Carica papaya) (UniProt P00784); assay: Primary qHTS assay for inhibitors of the protease papain (AID 1645873);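 also: papain turnover of Z-FR-AMC read as the AMC fluorescence gain over 10 min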; also: potency is read from the fitted curve at half-maximal effect
# [4] = Primary qHTS for small molecule stabilizers of the endoplasmic reticulum resident proteome: Secreted ER Calcium Modulated Protein (SERCaMP) assay (AID 1508630)
# How it was run: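 The SH-SY5Y reporter protocol was run at 3 concentrations up to 38.3 uM (primary) or 11 concentrations (follow-up): 16 h compound, 100 nM thapsigargin for 4 h, then extracellular luciferase luminescence.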
# [5] = Counterscreen qHTS for small molecule stabilizers of the endoplasmic reticulum resident proteome: GLuc-NoTag assay (AID 1508627);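 also: SH-SY5Y cells given compound then 100 nM thapsigargin to empty ER calcium; series mostly up to about 76 µM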
# How it was run: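 Counterscreen line: SH-SY5Y-GLuc-NoTag. Seed, 5 h; compound, 19 h; thapsigargin 100 nM, 4 h; 37C/5% CO2. Readout: secreted GLuc luminescence, coelenterazine 0.07x final, no lysis.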
# [6] = Cell Viability qHTS for small molecule stabilizers of the endoplasmic reticulum resident proteome (AID 1508629); conditions: cell viability counter-screen, 100 nM thapsigargin for final 4 h;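 also: human SH-SY5Y neuroblastoma cells carrying the GLuc-SERCaMP reporter; compound exposure about 46 h in total before the viability read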
# [7] = target: Cytochrome P450 2C9 (Homo sapiens) (UniProt P11712); assay: Cytochrome P450 family 2 subfamily C member 9 (CYP2C9) small molecule antagonists: luciferase biochemical (cell-free) qHTS assay (AID 1645842; active = well fitted curve in the direction sought with a large enough effect in the repeat runs; an effect the other way counts as inactive or inconclusive; also: series mostly up to about 57 µM; nearly all actives have a fitted effect of over 55% in size)
# How it was run: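 P450-Glo CYP2C9 system: proluciferin substrate with enzyme in mix containing 0.4% BSA, 10 min at room temperature, then NADPH regeneration solution added and incubated 1 h at 37C. Detection reagent stopped reaction; luminescence read after 20 min as RLU.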
# Calcium and integrin-binding protein 1 (Homo sapiens), sequence (Q99828 whole entry, looked up): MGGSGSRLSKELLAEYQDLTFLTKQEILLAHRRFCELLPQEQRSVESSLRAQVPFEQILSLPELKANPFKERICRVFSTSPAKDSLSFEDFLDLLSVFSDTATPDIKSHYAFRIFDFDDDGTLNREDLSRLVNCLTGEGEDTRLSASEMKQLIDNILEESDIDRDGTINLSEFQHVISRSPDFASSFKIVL
# Papain (Carica papaya), sequence (P00784 whole entry, looked up): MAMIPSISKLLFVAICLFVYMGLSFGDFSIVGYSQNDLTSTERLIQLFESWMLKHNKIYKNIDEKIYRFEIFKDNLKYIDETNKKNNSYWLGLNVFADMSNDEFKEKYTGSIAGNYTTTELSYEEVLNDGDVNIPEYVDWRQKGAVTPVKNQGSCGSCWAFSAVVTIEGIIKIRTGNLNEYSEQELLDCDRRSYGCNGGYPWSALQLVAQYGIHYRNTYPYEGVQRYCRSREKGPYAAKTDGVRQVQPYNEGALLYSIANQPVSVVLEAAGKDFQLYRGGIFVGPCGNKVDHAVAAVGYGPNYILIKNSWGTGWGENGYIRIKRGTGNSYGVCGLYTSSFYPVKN
# Single-stranded DNA cytosine deaminase (Homo sapiens), sequence (Q9GZX7 whole entry, looked up): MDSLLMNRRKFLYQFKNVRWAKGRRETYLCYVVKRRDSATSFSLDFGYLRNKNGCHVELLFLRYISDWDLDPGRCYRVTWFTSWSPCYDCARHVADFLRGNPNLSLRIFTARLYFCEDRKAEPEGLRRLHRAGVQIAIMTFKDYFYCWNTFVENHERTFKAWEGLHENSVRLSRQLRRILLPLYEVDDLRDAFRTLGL
# Cytochrome P450 2C9 (Homo sapiens), sequence (P11712 whole entry, looked up): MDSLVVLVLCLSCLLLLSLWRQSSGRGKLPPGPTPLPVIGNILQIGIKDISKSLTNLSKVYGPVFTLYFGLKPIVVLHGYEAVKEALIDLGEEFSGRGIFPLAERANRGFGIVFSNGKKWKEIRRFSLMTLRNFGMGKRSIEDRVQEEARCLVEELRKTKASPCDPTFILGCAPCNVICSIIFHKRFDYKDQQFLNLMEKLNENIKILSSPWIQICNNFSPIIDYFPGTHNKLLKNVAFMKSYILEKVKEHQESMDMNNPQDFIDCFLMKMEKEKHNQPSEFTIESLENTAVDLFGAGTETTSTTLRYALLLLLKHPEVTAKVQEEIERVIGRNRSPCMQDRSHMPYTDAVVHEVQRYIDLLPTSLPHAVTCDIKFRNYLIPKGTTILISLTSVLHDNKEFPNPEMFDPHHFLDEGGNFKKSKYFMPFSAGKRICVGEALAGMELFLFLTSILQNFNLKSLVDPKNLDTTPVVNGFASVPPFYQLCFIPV
structure (smiles),measurement,setting,value
CC(=O)C(C)=O,Potency,[1],inactive
same,Potency,[2],inactive
same,Potency,[3],inactive
same,Potency,Papain (Carica papaya),inactive
Cc1nc(N=Nc2cc(S(=O)(=O)O)c3cc([N+](=O)[O-])cc(S(=O)(=O)O)c3c2)c(COP(=O)(O)O)c(C=O)c1O,Potency,[1],inactive
same,Potency,[2],inactive
same,Potency,[4],inactive
CC(=O)SC1CC2=CC(=O)CC[C@]2(C)C2CC[C@@]3(C)C(CC[C@@]34CCC(=O)O4)C12 (stereo partly specified),Potency,[1],inactive
same,Potency,[2],inactive
same,Potency,[3],inactive
same,Potency,Papain (Carica papaya),inactive
N#C/C(=C\c1ccc(O)c(O)c1)C(=O)NCCc1ccccc1,Potency,[2],inactive
N#Cc1cc([N+](=O)[O-])c2sc(C(N)=O)[n+]([O-])c2c1,Potency,[5],inactive
CN1C2CCC1CC(OC(c1ccccc1)c1ccccc1)C2 (stereo unspecified),Potency,[5],inactive
COc1cc(/C=C(\C#N)C(=O)c2ccc(O)c(O)c2)cc(I)c1O,max response,[6],17.8%
CN1CCCC1CCOC(C)(c1ccccc1)c1ccc(Cl)cc1 (stereo unspecified),max response,[6],8.32%
CC(C)NC[C@H](O)COc1cccc2ccccc12,Potency,[2],inactive
same,Potency,[3],inactive
same,Potency,[4],inactive
same,outcome,[7],inactive
same,Potency,Papain (Carica papaya),inactive
CC(N)=NCCCC[C@@H](N)C(=O)O,Potency,[1],inactive
same,Potency,[3],inactive
same,Potency,Papain (Carica papaya),inactive
Oc1ccc(/C=C/c2ccc(/C=C/c3ccc(O)cc3)c(Br)c2)cc1,Potency,[1],inactive
same,Potency,[3],inactive
same,Potency,Papain (Carica papaya),inactive
CCCCCCCCCCC/C=C\C(C)(C)/C=C\CCCC(=O)O,Potency,[2],inactive
same,Potency,[4],inactive
same,Potency,Papain (Carica papaya),inactive
O=C(O)C1=CC(=C(c2ccc(O)c(C(=O)O)c2)c2ccc(O)c(C(=O)O)c2)C=CC1=O,Potency,Papain (Carica papaya),7.94 µM (active)
COc1cc(/C=C(\C#N)C(=O)Nc2nnc(C(F)(F)F)s2)ccc1OCc1ccc(C(F)(F)F)cc1C(F)(F)F,Potency,[2],inactive
same,Potency,[4],inactive
N=C(N)c1ccc(OCCCCCOc2ccc(C(=N)N)cc2)cc1 (tested in a mixture with another compound),Potency,[3],inactive
same,Potency,[4],inactive
same,Potency,Papain (Carica papaya),inactive
